# In PMC12136788:
# Where a chain is given by its changes, count along the chain named. In all, about 24,000 sequences were measured (“enrichment r”: median about 0.99, highest 2% from about 3.7 on). Not all results are given here.
# B1: chr1:220276048:220276049:+_ENSG00000067704_ENST00000302637|hu_hu|hu_hu_hu_mus_True|8_78 (ssRNA)
# RNA: GGGAGUUCUACAGUCCGACGAUCGCAAAUUGCCUGGUUGGCGGGAAUUGUCCAAGGUUGUGUGGUCCAAACUAAAACGCUAACAGGGGAUGAGGCAUCUGUAAGAGACUCCAACUUCGGAGGAGGUUUUAAGAGAGGGAAUCUCAACAGAGGAUUGAGCAUCA
# B2: chr9:62645482:62645483:-_ENSMUSG00000032244_ENSMUST00000034775|mus_hu|FALSE|FALSE (ssRNA)
# RNA: GGGAGUUCUACAGUCCGACGAUCUACUGUGGUAUGGUUCACGUUGGCUCCAUGGCUGACUAGAAGUUUAACAACUUCAAAAUGUCCUGCUCCAGCUGCACACCAAAGAGCAGUGGCACCAUCAAUGACAUACCCGUCGAAGCGCAACAGAGGAUUGAGCAUCA
# B3: chr2:232319755:232319756:-_ENSG00000115053_ENST00000322723|hu_hu|motif|central (ssRNA)
# RNA: GGGAGUUCUACAGUCCGACGAUCAAAAGUUUAUAUGAAUAUCCAGUCAAAACCAACACGGUAUUGCCCUUGAAAUGUUAACGGGACGGAUUUCCAAGGAGACCACAGGACUGUAUACUGUCUUGGAAUGUCCUCAGAAGGCUCCAACAGAGGAUUGAGCAUCA
# B4: 69235085_69235205_3312_3pUTR_ENSG00000135679_ENST00000462284|human|control|control (ssRNA)
# RNA: GGGAGUUCUACAGUCCGACGAUCGGCUGGAGAAUAAGUACAUUUUUACAGCCGGGUGUGGUGGCUAACGCCUGUAAUCCUACUUAGCACUUUGCGAGGCCAAGACAGGAGGAUCUCUUGAGCCCAGGAGUUCGAGACCAGCCUCAACAGAGGAUUGAGCAUCA
# B5: chr11:79222206:79222207:+_ENSMUSG00000020716_ENSMUST00000071325|mus_hu|FALSE|FALSE (ssRNA)
# RNA: GGGAGUUCUACAGUCCGACGAUCUUUUGUAAAUUCAUCUGGAUAAUUUUCUACCCAGUUCCAAAAUGCCUUUUCCAGGCUAUUUAUAACUGCUAACUGCGCAACCUUCUUUAGGGCUUUAAAUUUAAAUGCUGUUUCCUUCAGCAACAGAGGAUUGAGCAUCA
# B6: 62954625_62958383_5419_CDS_ENSG00000116641_ENST00000251157|human|control|control (ssRNA)
# RNA: GGGAGUUCUACAGUCCGACGAUCUGCUUCUUGAAGUUUACCAUGAAUUGUGGAUAGUUUCUUUGCAUCCCGAUUAGCUUCAUGAAUAGGAAUAAGUACUUUGUAAACUUCAUUAACUGCUUCAUACAUGCCAGCCAUAGAGAACAACAGAGGAUUGAGCAUCA
# B7: chr9:53391639:53391640:-_ENSMUSG00000032047_ENSMUST00000034547|mus_hu|motif|central (ssRNA)
# RNA: GGGAGUUCUACAGUCCGACGAUCCACUUUUUGGGGAUCAAUCUCCAACAUUUUAAUGUUUGCUAGUACAACCAGACGGAAGGCUUCAUUUACUUCCCACAUUGCAAUAUCUUCUUUUUUCAAUCCCACAUCUUUAAGAACCAUCAACAGAGGAUUGAGCAUCA
# B8: chr4:76721835:76721836:+_ENSG00000138768_ENST00000264904|hu_mus|hu_hu_hu_mus_True|48_48 (ssRNA)
# RNA: GGGAGUUCUACAGUCCGACGAUCGUUUGGCUGGGGUUUCUGAGACGCUCUGGAAUAUAACUCAUGUUUGCUAAUAAAUCCUAGUUUUCUAUGAAAUUUCUCUUUGCCAAUCCUCUUCUCUAUUAGUUGCUUUAGUUUCUCUUUCAACAGAGGAUUGAGCAUCA
# B9: chr9:66219764:66219765:+_ENSMUSG00000038664_ENSMUST00000042824|mus_mus|motif|central (ssRNA)
# RNA: GGGAGUUCUACAGUCCGACGAUCUUCAAAAUCAGGCAACUGUGGUCCUUUGAGGCAUAAAACCUGUUGAGGCAAAGGUACGGCUUCCUUAUUGCUGAUCAGUUUAGAAUACAAAACGGUAACUCCCUCUCUUGUAGCAAUAGACAACAGAGGAUUGAGCAUCA
# B10: chr7:44244176:44244177:+_ENSG00000106636_ENST00000223369|hu_mus|hu_hu_hu_mus_False|38_108 (ssRNA)
# RNA: GGGAGUUCUACAGUCCGACGAUCACUAUCAUUCCGGACGUAGACAUGGCAAAGAUACUCUUGUUCUUUGACAGAAGCUCUGCUGCCUUUCCCCGAGCGCUCCACAAUCAGUUGACUUGUAAAGGUCAUGAAUUCCUGCACACUCAACAGAGGAUUGAGCAUCA
# B11: 109692034_109692919_6190_CDS_ENSG00000148143_ENST00000277225|human|control|control (ssRNA)
# RNA: GGGAGUUCUACAGUCCGACGAUCGAGGUGAUUGCAGAUGGCUCGGAGCGUUGGGUGCACUUCCACACAGAAUUUACAUUUGUAGCCCACCACUUUCCUCUCCUUGAUCUUUGGCACCUCUUCUAAGUGACCAAAAGGCCUCUCCAACAGAGGAUUGAGCAUCA
# B12: chr1:220276048:220276049:+_ENSG00000067704_ENST00000302637|hu_hu|hu_hu_hu_mus_True|38_88 (ssRNA)
# RNA: B1 RNA with U48C, U57C, U60G, G100A, U127C, U129C, A131G, A135G
# B13: chr1:115282363:115282364:-_ENSG00000009307_ENST00000339438|perfect_dup|motif|central (ssRNA)
# RNA: GGGAGUUCUACAGUCCGACGAUCAUCAUCUCCUACUUUUAAGUCUUGCAGGUUGCCAUUAUACUGUGAACAGUGGAAGAAAAGUCGGGCUUGACGUUCUGAACACUGAAUAAAUCCGUAAGAGGUUAACAGUUUUUCAAUAACCAACAGAGGAUUGAGCAUCA
# B14: chr18:35748043:35748044:+_ENSMUSG00000037236_ENSMUST00000166793|perfect_dup|FALSE|FALSE (ssRNA)
# RNA: GGGAGUUCUACAGUCCGACGAUCUGUAUAAAAGAGUGAACACAGCUUACAGUAAAACCCUGUUUUAGGUAUCACAUAGUCUAUACCAACAGGAACAUUAGGCUGAUAUGGUCCGAUUCUAUACUCAUCGGGAAUUGUAUAAUCCAACAGAGGAUUGAGCAUCA
# Molecular target: T1, UNK ZnF1-3 (human, UniProt Q9C0B0 31-174)
# T1 sequence: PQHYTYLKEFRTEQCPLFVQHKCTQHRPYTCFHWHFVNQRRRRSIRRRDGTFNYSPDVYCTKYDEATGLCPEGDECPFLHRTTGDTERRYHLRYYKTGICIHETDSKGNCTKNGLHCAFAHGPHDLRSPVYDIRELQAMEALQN
# Experiment: nsRBNS (natural sequence RNA bind-n-seq); RBNS binding buffer (assumed for nsRBNS): 25 mM Tris pH 7.5, 150 mM KCl, 3 mM MgCl2, 0.01% Triton X-100, 500 ug/ml BSA, 20 U/ml SUPERase-In, 4 C; UNK is unkempt and MSI1 is Musashi-1; names of the RNAs are library labels; protein concentration not given here; high values mean tight binding
row,Binder,binding signal [enrichment R]
1,B1,1.91
2,B2,0.893
3,B3,0.847
4,B4,1.12
5,B5,0.853
6,B6,1.01
7,B7,1.03
8,B8,0.57
9,B9,0.879
10,B10,0.779
11,B11,0.805
12,B12,1.67
13,B13,1.55
14,B14,0.418
